Where “and” joins values, the source holds several entries; their conditions need not be identical. Equal entries are not always repeated. Inconclusive results are not listed. Entries that show only a call come without a potency. Calls of active or inactive are those of the source. The call rests on the fitted dose curve; in most records, active means well fitted cell-killing curve with a large enough effect in the repeat runs; inconclusive means weak or mixed curves, or effect the other way; inactive means no such curve, though single readings can be large or run the other way.
Assay: qHTS assay for small molecule activators of the heat shock response signaling pathway - cell viability counter screen (AID 743209); further: nearly all actives have a fitted effect of over 50% in size
Conditions: HSE-bla HeLa viability, CellTiter-Glo luminescence, 5 h; series mostly up to 62.6 µM
Text: U.S. Tox21 Program National Center for Advancing Translational Sciences [NCATS] NIH Chemical Genomics Center [NCGC] U.S. Environmental Protection Agency [EPA] National Institutes of Environmental Health Sciences [NIEHS] National Toxicology Program [NTP] U.S. Food and Drug Administration [FDA] Tox21 Assay Overview: Various chemicals, environmental and physiological stress conditions may lead to the activation of heat shock response/ unfolded protein response (HSR/UPR). There are three heat shock transcription factors (HSFs) (HSF-1, -2, and -4) mediating transcriptional regulation of the human HSR. To identify the compounds that activate HSR signaling, HSE-bla HeLa cell line (Invitrogen, Carlsbad, CA, USA) containing a beta-lactamase reporter gene under the control of the heat shock response elements was used to screen Tox21 10K compound library. The cytotoxicity of the Tox21 compound library against the HSE-bla HeLa cell line was tested in parallel by measuring the cell viability using CellTiter-Glo assay (Promega, Madison, WI) in the same wells.
Tox21 Assay Protocol Summary: The CellSensor HSE-bla HeLa cells (Invitrogen, Carlsbad, CA, USA) were dispensed at 1500 cells/6uL/well into 1536-well black wall/clear bottom plates using a Multidrop combi (Thermo Fisher Scientific, Waltham, MA) dispenser. After the assay plates were incubated at 37 C and 5% CO2 overnight, 23 nL of compounds dissolved in DMSO, positive controls or DMSO only was transferred to the assay plate by a Pintool station (Kalypsys, San Diego, CA). The plates were incubated at 37 C for 5 h. After 1 uL of LiveBLAzerTM B/G FRET substrate was added using a Flying Reagent Dispenser (FRD, Beckman Coulter, Indianapolis, IN, USA), the plates were incubated at room temperature for 2.5 h, and fluorescence intensity was measured by an Envision plate reader (PerkinElmer, Shelton, CT). For cell viability readout that measures cytotoxicity, 3 ul/well of CellTiter-Glo reagent was added into the assay plates using a FRD. After 30 min incubation at room temperature, the luminescence intensity in the plates was measured using a ViewLux (PerkinElmer) plate reader.
Potency means the concentration at half of the fitted maximal effect.

| Structure (SMILES) | Potency |
| --- | --- |
| O=C([O-])c1ccccn1.O=C([O-])c1ccccn1.O=C([O-])c1ccccn1.[Cr+3] | inactive |
| Nc1cccc2ccccc12 | inactive |
| CC(Cl)C(=O)O (stereo not given) | inactive |
| CCCN(CCC)c1c([N+](=O)[O-])cc(C(C)C)cc1[N+](=O)[O-] | inactive |
| CN(C)c1ccc(N=O)cc1 | 3.9 µM (active) and 5.49 µM (active) |
| CCCC[N+](CCCC)(CCCC)CCCC | inactive |
| NC(=O)CF | inactive |
| CCCCCCCCn1sccc1=O | inactive |
| CCCCOC(=O)CCC(=O)OCCCC | inactive |
| CCOP(=S)(OCC)Oc1ccc(S(C)=O)cc1 (stereo not given) | inactive |
| O=[N+]([O-])c1cc(Cl)c(Cl)cc1Cl | inactive |
| CC(C)(C)NCC(O)c1ccccc1Cl (stereo not given) | inactive |
| [Cl-].[Cl-].[Hg+2] | 3.87 µM (active) and 30.9 µM (active) |
| CCCCCCCCCCCCN(C)C | inactive |
| O=S(=O)(Cl)Cl | inactive |
| CCCCCCCCCCCC[N+](C)(C)CCOc1ccccc1 | 34.7 µM (active) |
| Nc1cc(Cl)cc(C(=O)O)c1Cl | inactive |
| O=C=NC1CCCCC1 | inactive |
| CCCCC(CC)CO[N+](=O)[O-] (stereo not given) | inactive |
| CC1(C)CC(=O)CC(C)(C)N1[O] | inactive |

| Structure (SMILES) | Potency |
| --- | --- |
| O=[N+]([O-])/C=C/c1ccccc1 | inactive |
| CN(C)N | inactive |
| CCC(C)(C)c1ccc(O)c(C(C)(C)CC)c1 | 17.2 µM (active) and 17.4 µM (active) |
| COC1CC(=C(c2cccs2)c2cccs2)C[N+](C)(C)C1 (stereo not given) | inactive |
| C[N+](C)(C)CC1CO1 (stereo not given) | inactive |
| CCNC(=O)NC(=O)/C(C#N)=N/OC | inactive |
| C=CCc1ccccc1O | inactive |
| O=C(O)c1cc(I)cc(I)c1I | inactive |
| Nc1c(Br)cc(Br)c2c1C(=O)c1ccccc1C2=O | inactive |
| C[C@]12C=CC3=C4CCC(=O)C=C4CC[C@H]3[C@@H]1CC[C@@H]2O | inactive |
| C[CH2][Hg][S]c1ccccc1C(=O)O | 19.5 µM (active) and 15 µM (active) |
| c1ccc2c(c1)-c1cccc3cccc-2c13 | inactive |
| CC(C)[C@@H](C(=O)O[C@@H](C#N)c1cccc(Oc2ccccc2)c1)c1ccc(Cl)cc1 | inactive |
| CCC1CCC(=O)O1 (stereo not given) | inactive |
| CC(C)(c1ccccc1)c1cc(-n2nc3ccccc3n2)c(O)c(C(C)(C)c2ccccc2)c1 | inactive |
| NP(N)(=O)NC(=O)c1ccc(F)cc1 | inactive |
| CC(C)CCON=O | inactive |
| CC(C)(C)OOC(C)(C)CCC(C)(C)OOC(C)(C)C | inactive |
| COC(=O)C1(O)c2ccccc2-c2ccccc21 | inactive |
| COc1ccc(C(O)(c2cncnc2)C2CC2)cc1 (stereo not given) | inactive |

Source: PubChem BioAssay (Tox21)
